Assay outcomes as filed in PubChem BioAssay.
NADH coupling: inhibition of NAD/NADH coupling enzymes, library profiling | coupled PK/LDH NADH assays, four targets | AID 774 | hit rate 0.02% among 65,000 | IC50, µM (top dose mostly 10 µM), for inactives: at the highest dose inhibition;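 active = single-dose screening hits from any of four coupled enzyme assays that gave an IC50 when retested across doses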;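 note: the DPM-DC format reads NADH fluorescence rather than 340 nm absorbance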
Spn DPM-DC inh: S. pneumoniae DPM-DC inhibition; purified DPM-DC, PK/LDH coupled NADH fluorescence; calls only at 10 µM; hit rate 0.49% among 65,000; AID 556;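 active = the 320 compounds with the highest percent inhibition in the single-dose primary screen, excluding strongly autofluorescent ones, cut at about 32% in these data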;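 note: kinetic rate of NADH fluorescence loss reporting ADP formed by the decarboxylase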
Spn MK inh: blocks S. pneumoniae mevalonate kinase; purified MK, PK/LDH-coupled NADH absorbance 340 nm; inhibition, % at 10 µM; hit rate 0.48% among 65,000;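 active = ranked among the strongest by inhibition in the single 10 µM screen, a fixed top-ranked set picked for dose follow-up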
Abs 340nm: absorbance at 340 nm; compound absorbance at 340 nm, fold over control; fold change at 10 µM; 65,000 tested, under 10 active; AID 708;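 active = at 10 µM dose, initial 340 nm absorbance at least 2 fold that of control wells; inactive = change under 2 fold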;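 note: initial absorbance extrapolated from kinetic A340 decline of NADH oxidation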
Autofluor 339: intrinsic fluorescence of library compounds, ex339/em460 – biochemical, MLSMR library, data from DPM-DC assay, artefact control, profiling panel; compound autofluorescence, ex339/em460 nm, NADH buffer; stronger effect = higher value; 1 = no-compound wells, NADH background; fluorescence fold increase at 10 µM; hit rate 5.5% among 65,000; AID 709;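 active = at 10 µM, mean starting fluorescence two-fold or more over control wells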;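 note: signal is the first read of a kinetic run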
PMK inhibit: blocks S. pneumoniae phosphomevalonate kinase. purified PMK, PK/LDH-coupled NADH absorbance 340 nm. inhibition, % at 10 µM. hit rate 0.49% among 65,000. AID 539;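 active = top-ranked compounds by inhibition in the single 10 µM screen, taking a fixed number of the strongest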;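 note: 0% = full reaction with DMSO carrier and 100% = background rate without enzyme reaction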
Starred values were filed as active, the others as inactive; i = inactive; . = no result shown; + = active, no number; ! = not active in a repeat. An excerpt weighted towards active compounds, which were near 6.8% of everything screened.

SMILES | NADH coupling | Spn DPM-DC inh | Spn MK inh | Abs 340nm | Autofluor 339 | PMK inhibit
Cc1occc1C(=O)Nc1sc2c(c1C(N)=O)CCCCC2 | 2% | i | 1 | 1.1 | 1.2 | 2
O=S(=O)(Nc1cccc2ncccc12)c1cccs1 | 6% | + | 0 | 0.99 | 1.1 | 16
COc1ccc(N(CC(=O)NCc2cccs2)S(=O)(=O)c2cccnc2)cc1 | 20% | i | 47* | 1.1 | 1 | 10
CCc1cc(=O)oc2c(C)c(O)c(CN3CCCCC3)cc12 | 9% | . | 10 | 1.2 | 3.9* | 8
COc1ccccc1N1CCN(CCc2n[nH]c(=S)n2-c2ccccc2)CC1 | 15% | i | 46* | 1.1 | 1.1 | 0
CCOc1ccc(-c2nnc(-c3cccs3)o2)cc1OCC | 12% | . | 9 | 1.1 | 3.7* | 14
CCOC(=O)c1c(NC(=O)c2cc(C3CC3)on2)sc(C(C)=O)c1C | 0% | i | 0 | 1.1 | 1.2 | 0
Cc1ccc2nc(Nc3ccccc3)c(/C=N/O)c(=O)n2c1 | 2% | i | 3 | 1.1 | 1.1 | 0
CSCC[C@@H](C(=O)O)N1Cc2ccccc2C1=O | 13% | i | 35 | 1 | 1.1 | 5
CCOC(=O)C1CCN(Cc2cn[nH]c2-c2ccccc2)CC1 | 10% | . | 7 | 1 | 3.8* | 12
COc1ccc(OC)c(C(c2nnnn2Cc2ccccc2)N2CCN(C3CCCCC3)CC2)c1 (stereo not given) | 7% | i | 9 | 0.99 | 1.1 | 12
COC(=O)C1=CN(C2CC2)C=C(C(=O)OC)C1c1ccccc1OC | 6% | . | 4 | 1 | 3.8* | 8
CCCc1cc(-c2[nH]ncc2-c2ccc(C(=O)OCC)o2)c(O)cc1O | 4% | i | 3 | 1 | 2.2* | 4
COC(=O)c1[nH]c2ccc(C)cc2c1NC(=O)CN1CCc2cc(OC)c(OC)cc2C1 | 14% | i | 10 | 1 | 2.2* | 15
CCCN(CCC)c1nc(C)cc(C(C#N)c2nc3ccccc3o2)n1 (stereo not given) | 4% | i | 5 | 1 | 2.2* | 8
COc1ccc2c(c1OC)C(=O)OC2C1c2c(cc3c(c2OC)OCO3)CCN1C (stereo not given) | 1% | i | 9 | 1 | 1.1 | 26*!
CC(C)(C)c1cc(=O)n2c(C#N)c(C#N)nc2[nH]1 | 7% | . | 4 | 1.1 | 5* | 9
COCCCn1c2nc3ccccc3nc2c2c(=O)n(-c3ccccc3OC)cnc21 | 8% | i | 7 | 1.1 | 2.4* | 12
COC(=O)[C@H](CCSC)NC(=O)N1CCN(c2cccc(C(F)(F)F)c2)CC1 | 5% | i | 9 | 0.99 | 1.1 | 6
O=C(Cn1cnc2c(oc3ccccc32)c1=O)NCC1CCCO1 (stereo not given) | 0% | i | 0 | 1.1 | 1.4 | 0
CCOC(=O)CSc1nnc(CNC(=O)Cc2ccccc2)n1C | 6% | i | 1 | 0.99 | 1.1 | 16
COCCCn1c2nc3ccccc3nc2c2c(=O)n(Cc3ccccc3Cl)cnc21 | 5% | i | 8 | 1.1 | 2.9* | 0
Cc1cc2oc(=O)cc(CN3CCCCC3)c2cc1C(C)C | 2% | i | 0 | 1 | 1.1 | 11
O=C(CNC(=O)Cn1ccc2ccccc2c1=O)NCCCN1CCCCCC1 | 3% | i | 8 | 1.1 | 1.1 | 0
COC(=O)c1ccc(N2C(=O)CC(Sc3n[nH]c(C)n3)C2=O)cc1 (stereo not given) | 12% | i | 11 | 1 | 0.99 | 12
SMILES | NADH coupling | Spn DPM-DC inh | Spn MK inh | Abs 340nm | Autofluor 339 | PMK inhibit
COc1ccc(-c2nnc(SCC(=O)NC(=O)NCc3ccco3)o2)cc1 | 1% | i | 5 | 0.99 | 1.1 | 0
Cc1cc(NCc2ccccc2)nc(-c2ccccc2O)n1 | 9% | . | 9 | 1.1 | 2.2* | 9
CC(C)OC(=O)CN1CCN(C2c3ccccc3-c3ccccc32)CC1 | 1% | i | 0 | 1 | 1.2 | 2
CC(C)N=c1cc2n(-c3ccc(Cl)cc3)c3ccccc3nc-2cc1Nc1ccc(Cl)cc1 | 16% | + | 5 | 0.98 | 0.53 | 10
CCOC(=O)C1CCN(Cc2ccc(N(C)C)cc2)CC1 | 14% | i | 43* | 1.1 | 1.1 | 0
O=C(Nc1nc(NC(=O)c2ccco2)n(-c2ccccc2)n1)c1ccccc1 | 1% | . | 0 | 1.1 | 2.4* | 1
CCOC(=O)N1CCN(CC(=O)Nc2c(C(=O)OC)[nH]c3ccccc23)CC1 | 9% | i | 13 | 1 | 1.6 | 5
CC(=O)c1c(C(C)=O)c(C)n(NC(=O)c2ccncc2)c1C | 3% | i | 0 | 1 | 1.1 | 9
Cn1c(C(=O)NCCC2=CCCCC2)cc2c(=O)n3ccccc3nc21 | 3% | . | 5 | 1 | 3.5* | 9
CC1(C)Cc2nc3sc4c(SCC(=O)NCc5ccco5)ncnc4c3cc2CO1 | 0% | i | 0 | 1.1 | 1.1 | 1
Cc1ccc(-c2nc(C(=O)NC3CCCCCC3)no2)cc1 | 6% | i | 4 | 1 | 0.92 | 6
CCCOc1ccc(OC(=O)c2ccc(Br)o2)cc1 | 2% | i | 5 | 1.1 | 1.1 | 0
Nc1nnc(Cc2ccc(Cl)c(Cl)c2)s1 | 1% | i | 2 | 1 | 1.1 | 0
COc1cccc(Oc2c(C)oc3c(CN4CCOCC4)c(O)ccc3c2=O)c1 | 11% | . | 8 | 1.1 | 3.8* | 13
CCOC(=O)Nc1nnc(-c2ccccc2OC)s1 | 2% | . | 6 | 1 | 2.8* | 12
COc1cccc(CN2CCN(c3cccc(C(F)(F)F)c3)CC2)c1OC | 1% | i | 4 | 1 | 1.1 | 0
Cc1nc2[nH]c(=O)c3c(n2n1)NC1=C(C(=O)CC(C)(C)C1)C3c1ccccc1 (stereo not given) | 0% | . | 0 | 1.1 | 4* | 0
CCCn1nc(-c2ccccc2)c2nc3ccccc3nc21 | 4% | i | 3 | 1.1 | 2.4* | 8
COC(=O)c1cc(NS(=O)(=O)c2ccc3c(c2)CCC(=O)N3)cc(C(=O)OC)c1 | 7% | i | 0 | 0.98 | 1.5 | 16
CCC(CCC(=O)Nc1ccn(-c2ccccc2)n1)C(=O)O (stereo not given) | 4% | i | 9 | 1 | 1 | 4
COC(=O)C1=C(C)Nc2c(c(=O)n(C)c(=O)n2C)C1c1cccs1 (stereo not given) | 6% | i | 6 | 1.1 | 1.1 | 9
Cc1cc(=O)oc2c(CN3CCN(C)CC3)c(O)c(Cl)cc12 | 5% | . | 0 | 1 | 2.5* | 9
COc1ccc(-c2nnc(NC(=O)C(C)C)s2)c(OC)c1 | 17% | . | 26 | 1.1 | 2.1* | 8
CCOC(=O)C1CCN(C(=O)c2cc(S(=O)(=O)N3CCOCC3)c(Cl)cc2Cl)CC1 | 4% | i | 0 | 0.98 | 1.1 | 11
Cc1noc(/C=C/c2ccco2)c1S(=O)(=O)N1CCC(C(=O)N2CCc3ccccc3C2)CC1 | 1% | i | 2 | 1.1 | 1.2 | 0
CCCCc1cc(=O)oc2c(CN3CCCC3)c(O)c(Cl)cc12 | 3% | . | 1 | 1 | 3* | 7
